The values below come from PubChem BioAssay AID504652 (National Center for Advancing Translational Sciences (NCATS), 2011).

Among all 360,000 compounds or so, about 11,000 (3.1%) were called active. Many of the other results were omitted from the sample, so actives are more common in it than they were. Values without a mark were called inactive. No stated cut-off is given here; in the data, active means activity change below about -30%; inactive means the rest.
On the % scale 0 is the no-effect control and ±100 the full control effect.

D(1A) dopamine receptor (Homo sapiens), sequence (P21728 whole entry, looked up): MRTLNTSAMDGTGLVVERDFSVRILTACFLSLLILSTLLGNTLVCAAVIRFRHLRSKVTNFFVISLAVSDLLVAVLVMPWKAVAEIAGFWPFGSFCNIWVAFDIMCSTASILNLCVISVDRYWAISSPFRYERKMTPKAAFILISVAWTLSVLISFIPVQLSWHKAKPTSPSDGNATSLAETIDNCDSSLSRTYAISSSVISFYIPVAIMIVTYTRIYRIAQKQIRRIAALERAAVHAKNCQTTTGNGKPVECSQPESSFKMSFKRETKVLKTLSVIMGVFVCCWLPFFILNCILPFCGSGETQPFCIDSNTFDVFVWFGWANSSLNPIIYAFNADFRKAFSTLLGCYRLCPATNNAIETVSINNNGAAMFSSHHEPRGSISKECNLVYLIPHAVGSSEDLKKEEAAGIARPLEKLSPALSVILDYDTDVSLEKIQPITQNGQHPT

This assay concerns the target D(1A) dopamine receptor (Homo sapiens) (UniProt P21728). The assay can be described thus: Antagonist of Human D 1 Dopamine Receptor: qHTS. The settings on record: HEK293 TREx D1 cells, calcium flux, dopamine EC80; at 10 µM; stronger effect = lower value. An excerpt:
Dopamine receptors (DARs) are involved in the etiology and/or therapy of a number of neuropsychiatric and endocrine disorders. For instance, all receptor-based antiparkinsonian drugs work via stimulating the […] DAR subtype whereas all FDA-approved antipsychotic agents are antagonists of this receptor. […] There are three different types of allosteric modulators that we are seeking, two of which will stimulate or augment receptor signaling, allosteric agonists and potentiators, while the third, allosteric antagonists, will attenuate receptor signaling. The present primary screening assay measures compound antagonism after an EC80 addition of dopamine by tracking calcium flux in a […], inducible Hek293 Trex D1 cell line. NIH Chemical Genomics Center [NCGC] NIH Molecular Libraries Probe Centers Network [MLPCN] MLPCN Grant: NS064831-01 Assay Submitter (PI): David Sibley
Freshly passaged cells are plated in 1536 well black, clear bottom plates at a density of 4000 cells/well in 3 ul of complete media containing 1x tetracycline inducer. After an overnight incubation at 30 C in 5% CO2, cells are loaded with 2 ul of the no wash Calcium Assay Kit (ABD Bioquest) and incubated at room temperature for 30 to 90 minutes. Agonist read: A 10 cycle (1 second/cycle) baseline measurement is taken and then the FDSS online 1536 pintool delivers 23 nl of compound library (as well as dopamine controls) to the plate. The plate is measured for kinetically at 1 cycle/sec for 180 seconds. Following the 180 second read, 1 ul of an EC80 (negative modulation assay) is delivered by an onboard pipette head. Measurements are taken kinetically for an additional 180 seconds.
Turning to `CCCNC(=O)c1ccc(N2CCC3(CC2)CC(c2ccc(Cl)cc2)=NO3)c([N+](=O)[O-])c1`, the activity change, negative = inhibition is -31.3% (active).

As for `CCc1cc2c(cc3c(=O)n(CC(=O)NCCc4ccc(OC)c(OC)c4)ncn32)s1`, the activity change, negative = inhibition is -0.482%.

Consider `CCN(CCCNC(=O)c1cc2cc3cc(OC)ccc3nc2s1)c1ccccc1`, for which the activity change, negative = inhibition was -2.73%.

On to `Fc1ccccc1CNC(=S)Nc1ccc(Cl)cc1`, for which the activity change, negative = inhibition was -38.1% (active).

As to `CC1Sc2ccc(S(=O)(=O)CCC(=O)NCc3ccccc3Cl)cc2NC1=O` (stereo not given), the activity change, negative = inhibition is -9.63%.

For the compound `COc1ccc2cc1Oc1ccc(cc1)C[C@H]1c3cc(c(OC)cc3CCN1C)Oc1c(O)c(OC)cc3c1[C@H](C2)N(C)CC3`, the activity change, negative = inhibition was -27.6%.

Take `Cc1ccc(C)c(S(=O)(=O)c2nnn3c2nc(N2CCOCC2)c2sccc23)c1`: the activity change, negative = inhibition was -17.7%.

`N#CN1CCC(NS(=O)(=O)c2cccc(F)c2)C1` (stereo not given): the activity change, negative = inhibition was -5.93%.

Regarding `CCN(Cc1ccccc1)S(=O)(=O)c1cc2c3c(c1)CCN3C(=O)CC2`, the activity change, negative = inhibition was -34.1% (active).

`O=C(NCCc1ccc(Cl)cc1Cl)c1cc([N+](=O)[O-])c[nH]c1=O`: the activity change, negative = inhibition was -1.06%.

As to `CC(=O)N1c2ccccc2CC1C(=O)N1CCN(c2ccc(F)cc2)CC1` (stereo not given), the activity change, negative = inhibition is 9.38%.

As to `Cc1ccc2[nH]c3c(=O)n(CC(=O)NC(C)C)ncc3c2c1`, the activity change, negative = inhibition is 5.41%.

On to `O=C(c1ccc(F)c(S(=O)(=O)N2CCOCC2)c1)N(CCc1ccccc1)Cc1ccccc1`, for which the activity change, negative = inhibition is -39.2% (active).

For the compound `COC(=O)c1ccc(-c2noc(CN(Cc3ccccn3)CC3CCCO3)n2)cc1` (stereo not given), the activity change, negative = inhibition is -16.4%.

Consider `C#CCCCc1nc2ccccc2c(=O)n1N`, for which the activity change, negative = inhibition is 3.38%.

On to `CC(C)Cc1nnc(NC(=O)CCc2ccccc2)s1`, for which the activity change, negative = inhibition was 3.92%.

For `Clc1cc(-c2ccc(/C=N/n3cnnc3)o2)ccc1Br`, the activity change, negative = inhibition is -8.28%.

On to `COc1ccccc1OCc1ccc(C(=O)NC(C)c2ccccc2)o1` (stereo not given), for which the activity change, negative = inhibition is 10.5%.

For the compound `Cc1ccc(NC(=S)NCCc2ccc(Cl)cc2)c(C)c1`, the activity change, negative = inhibition was 22.5%.

For `N#Cc1cccc(Nc2c3c(nc4ccccc24)CCCC3)c1`, the activity change, negative = inhibition was -36.2% (active).

With `O=C(NCCCN1CCCC1=O)c1cccc(S(=O)(=O)NCc2ccccc2)c1`, the activity change, negative = inhibition was -24.9%.

Consider `Cc1ccn(CC(=O)N2N=C(C(F)F)CC2(O)C(F)F)n1` (stereo not given), for which the activity change, negative = inhibition was 3.73%.

`CCCNC(=O)C1CCC(Cn2c(=O)c3sccc3n(Cc3ccccc3F)c2=O)CC1` (stereo not given): the activity change, negative = inhibition is -11.6%.

Take `Cc1ccc(C(=O)NC2CCN(C#N)CC2)cc1`: the activity change, negative = inhibition is -16%.

Regarding `CCOc1ccc(OCC)c(Nc2nc3ccccc3n3nnnc23)c1`, the activity change, negative = inhibition is 1.86%.

In the case of `CC(Nc1ccc(-c2nc(-c3ccco3)no2)cc1[N+](=O)[O-])c1ccccc1` (stereo not given), the activity change, negative = inhibition is -5.4%.

Regarding `COc1ccc(CNC(=O)C2CCN(S(C)(=O)=O)CC2)cc1`, the activity change, negative = inhibition was -17.7%.

As for `O=C(CSC1=Nc2ccccc2C2=NC(c3ccccc3)C(=O)N12)NCC1CCCO1` (stereo not given), the activity change, negative = inhibition is -47% (active).

`COc1ccc(NS(=O)(=O)c2cccc(C(=O)NCCc3ccc(S(N)(=O)=O)cc3)c2)cc1`: the activity change, negative = inhibition is -10.4%.

With `COc1ccccc1C(C)NC(=O)Cc1ccsc1` (stereo not given), the activity change, negative = inhibition is -36.8% (active).

As for `CC(=O)N1CCN(c2ccc(NCc3ccc(C(C)C)cc3)cc2)CC1`, the activity change, negative = inhibition is -50.6% (active).

For `CCOc1ccc(-c2n[nH]c3c2C(c2ccccc2OC)N(c2ccc(Br)cc2)C3=O)cc1` (stereo not given), the activity change, negative = inhibition is 9.65%.

`CCOC(=O)c1cccc(NC(=O)c2cc(S(=O)(=O)N3CCCC(C)C3)cn2C)c1` (stereo not given): the activity change, negative = inhibition is -6.74%.

Turning to `CCOC(=O)c1c(C)[nH]c(C)c1S(=O)(=O)NCC(=O)NCc1cccc(C)c1`, the activity change, negative = inhibition is 13.9%.

In the case of `O=C(NCc1ccco1)c1ccc([N+](=O)[O-])cc1Cl`, the activity change, negative = inhibition is -6.24%.

As to `COc1ccc(CCNC(=O)c2ccc3c(c2)sc2nc(-c4ccc(C)cc4)cn23)cc1OC`, the activity change, negative = inhibition was -5.29%.

As for `CC1CCCCN1Cc1c(O)ccc2c(=O)c(-c3cccc(Cl)c3)c(C(F)(F)F)oc12` (stereo not given), the activity change, negative = inhibition is 8.91%.

Regarding `CCc1ccc(S(=O)(=O)c2nnn3c2nc(NCc2ccccc2OC)c2cc(Cl)ccc23)cc1`, the activity change, negative = inhibition was 2.93%.

Consider `CC(=O)c1ccc(NC(=O)CSc2c(C(C)C)cnc3c2c(=O)n(C)c(=O)n3C)cc1`, for which the activity change, negative = inhibition is 1.89%.

In the case of `Cc1ccccc1Nc1nc(N)nc(COC(=O)CCC(=O)c2ccc(F)cc2)n1`, the activity change, negative = inhibition was -23.2%.

For `COc1ccc(Cn2ccn(Cc3cccc(OC)c3)c(=O)c2=O)cc1`, the activity change, negative = inhibition was -44.5% (active).

For `CN(CC(=O)NCCc1ccccn1)S(=O)(=O)c1ccc(Cl)cc1`, the activity change, negative = inhibition was -32.4% (active).

In the case of `OCCNCc1cccc(OCc2ccccc2Cl)c1`, the activity change, negative = inhibition was 0.511%.

On to `COc1cc2ccccc2cc1C(=O)Nc1ccc(S(=O)(=O)Nc2cc(C)on2)cc1`, for which the activity change, negative = inhibition was 7.39%.

For the compound `CCC1SC2=NCCN2C1(O)c1ccc(Cl)cc1` (stereo not given), the activity change, negative = inhibition was -31.5% (active).
